These results are taken from PubChem BioAssay (EPA / NIEHS).

Active and inactive are the calls of the source. Rule for the calls: active = hit-call score of the fitted dose curve at least 0.9, where 1 is the maximum; inactive = score below 0.9.

Read-out in assay [1]: Transforming growth factor beta 1 (TGFb1), TGFB1 (gene 7040)
Kind of assay: BSK_KF3CT_TGFb1: BioMAP Diversity Plus: KF3CT Assay for Transforming growth factor beta 1 (TGFb1) Biomarker Activity (AID 2283072). The note with it: primary human keratinocytes with fibroblasts; actives raise or lower the signal. Summed up: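 KF3CT co-culture (keratinocytes + fibroblasts), 24 h exposure → TGF-b1 ELISA → bidirectional fit, DMSO = baseline. Parallel SRB total-protein staining (0.1% SRB, 10% TCA fixation, 560 nm) for cytotoxicity.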

Read-out in assay [2]: C-C motif chemokine 2 (Homo sapiens) (UniProt P13500)
In words: BSK_KF3CT_MCP1: BioMAP Diversity Plus: KF3CT Assay for Monocyte Chemoattractant Protein 1 (MCP1/CCL2) Biomarker Activity (AID 2283073). The note with it: primary human keratinocytes with fibroblasts; actives raise or lower the signal. Summed up: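 Human keratinocyte plus foreskin fibroblast primary co-culture exposed to chemical for 24 h. MCP-1 levels measured by ELISA. Bidirectional curve fitting relative to DMSO negative control as baseline.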

Read-out in assay [3]: Matrix Metallopeptidase 9 (MMP9), MMP9 (gene 4318)
In words: BSK_KF3CT_MMP9: BioMAP Diversity Plus: KF3CT Assay for Matrix Metallopeptidase 9 (MMP9) Biomarker Activity (AID 2283074).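 For AC50: MMP9 protein level quantified by ELISA in the co-culture.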 The conditions noted are these: primary human keratinocytes with fibroblasts; actives raise or lower the signal. A digest of the protocol:
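ELISA read-out of MMP-9 at 24 h post-dosing in a co-culture of human skin keratinocytes and foreskin fibroblasts. Gain or loss of signal was fitted in both directions against DMSO.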

Read-out in assay [4]: urokinase plasminogen activator (uPA), PLAU (gene 5328)
In words: BSK_KF3CT_uPA: BioMAP Diversity Plus: KF3CT Assay for urokinase plasminogen activator (uPA) Biomarker Activity (AID 2283075). The note with it: primary human keratinocytes with fibroblasts; actives raise or lower the signal. Summed up: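 Skin co-culture (keratinocytes + foreskin fibroblasts), human primary; 24 h post-dose; uPA by ELISA; gain/loss fit vs DMSO baseline.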

Read-out in assay [5]: CD40, CD40 (gene 958)
Kind of assay: BSK_LPS_CD40: BioMAP Diversity Plus: LPS Assay for CD40 Biomarker Activity (AID 2283076). The conditions noted are these: primary human HUVEC with PBMC; actives raise or lower the signal. A digest of the protocol: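 Primary human umbilical vein endothelial cells co-cultured with peripheral blood mononuclear cells, LPS-stimulated, were dosed with chemical and read 24 h later. CD40 levels were measured by ELISA and fitted bidirectionally against DMSO as negative control and baseline.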

Read-out in assay [6]: E-selectin (Homo sapiens) (UniProt P16581)
Kind of assay: BSK_LPS_Eselectin: BioMAP Diversity Plus: LPS Assay for Eselectin Biomarker Activity (AID 2283077). The note with it: primary human HUVEC with PBMC; actives raise or lower the signal. A digest of the protocol: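 Human umbilical vein endothelial cells co-cultured with peripheral blood mononuclear cells under LPS stimulation; E-selectin measured by ELISA 24 h after chemical dosing. Activity fitted bidirectionally against DMSO as negative control and baseline.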

Read-out in assay [7]: Interleukin-8 (IL8), CXCL8 (gene 3576)
In words: BSK_LPS_IL8: BioMAP Diversity Plus: LPS Assay for Interleukin-8 (IL8) Biomarker Activity (AID 2283078). The conditions noted are these: primary human HUVEC with PBMC; actives raise or lower the signal. A digest of the protocol: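 Human umbilical vein endothelial cells co-cultured with PBMC were stimulated with LPS; IL-8 levels were measured by ELISA 24 h after chemical dosing. Activity was fitted bidirectionally against DMSO as negative control and baseline.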

Assay [8] is described as follows: BSK_LPS_SRB: Viability Assessment in the BioMAP Diversity Plus: LPS Assay (AID 2283079).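 Note: total protein by sulforhodamine B absorbance as a cytotoxicity measure; measured one day after compound addition.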 The note with it: primary human HUVEC with PBMC. Summed up: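 Human umbilical vein endothelial cells co-cultured with PBMC (LPS system) were dosed for 24 h. Total protein was stained with 0.1% sulforhodamine B after 10% TCA fixation, read at 560 nm, and fitted bidirectionally against DMSO baseline.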

Read-out in assay [9]: Interleukin-1 alpha (IL1a), IL1A (gene 3552)
In words: BSK_LPS_IL1a: BioMAP Diversity Plus: LPS Assay for Interleukin-1 alpha (IL1a) Biomarker Activity (AID 2283080). The note with it: primary human HUVEC with PBMC; actives raise or lower the signal. Summed up: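 Human umbilical vein endothelial cells co-cultured with peripheral blood mononuclear cells were LPS-stimulated and exposed to test chemicals for 24 h. IL-1 alpha was quantified by ELISA, with bidirectional curve fitting against DMSO as the negative control and baseline.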

Read-out in assay [10]: Monocyte Chemoattractant Protein-1 (MCP1), CCL2 (gene 6347)
Kind of assay: BSK_LPS_MCP1: BioMAP Diversity Plus: LPS Assay for Monocyte Chemoattractant Protein-1 (MCP1) Biomarker Activity (AID 2283081).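 For AC50: co-culture stimulated with LPS; secreted MCP-1 protein quantified by ELISA in culture supernatant.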 The conditions noted are these: primary human HUVEC with PBMC; actives raise or lower the signal. Summed up:
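HUVEC plus PBMC co-culture (human primary cells, LPS system) exposed to test chemical for 24 h; MCP-1 measured by ELISA. Bidirectional curve fitting against DMSO baseline; parallel SRB total-protein staining flags overt cytotoxicity.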

Sequence of E-selectin (Homo sapiens) (P16581 whole entry, looked up): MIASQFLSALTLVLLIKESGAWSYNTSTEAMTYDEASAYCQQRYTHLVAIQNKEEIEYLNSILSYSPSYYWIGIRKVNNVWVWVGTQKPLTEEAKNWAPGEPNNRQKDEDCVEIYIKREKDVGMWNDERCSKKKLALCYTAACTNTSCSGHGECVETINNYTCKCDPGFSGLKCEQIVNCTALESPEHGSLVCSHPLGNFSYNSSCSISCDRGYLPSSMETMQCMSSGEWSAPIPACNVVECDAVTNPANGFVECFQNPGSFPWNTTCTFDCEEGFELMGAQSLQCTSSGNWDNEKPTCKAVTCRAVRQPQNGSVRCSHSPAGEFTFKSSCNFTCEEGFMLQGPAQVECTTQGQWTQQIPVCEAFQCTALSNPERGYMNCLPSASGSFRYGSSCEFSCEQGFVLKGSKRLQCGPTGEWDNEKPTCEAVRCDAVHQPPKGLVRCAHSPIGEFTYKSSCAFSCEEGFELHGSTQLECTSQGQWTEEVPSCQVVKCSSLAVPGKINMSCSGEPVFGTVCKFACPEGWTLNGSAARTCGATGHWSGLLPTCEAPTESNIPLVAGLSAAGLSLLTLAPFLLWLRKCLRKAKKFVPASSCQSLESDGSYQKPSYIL

In the case of `C=C(C)C(=O)OCCOCCOCCOCCOC(=O)C(=C)C`, the result in [1], in assay [2], in assay [3], in assay [4], in assay [5] and in assay [6] was inactive. Also, the result in assay [7], in [8], in assay [9] and in assay [10] was inactive.

Take `COc1ccc(CCN2CCC(Nc3nc4ccccc4n3Cc3ccc(F)cc3)CC2)cc1`: the result in assay [1], in [2], in assay [4], in assay [5], in [6] and in assay [7] was inactive. The outcome in assay [9] and in [10] was inactive. In addition, the AC50 in [3] and in assay [8] was 5 µM (active) each time.

Consider `Cc1cc(CCC(=O)OCCOCCOCCOC(=O)CCc2cc(C)c(O)c(C(C)(C)C)c2)cc(C(C)(C)C)c1O`, for which the outcome in assay [1], in assay [2], in assay [3], in [4], in assay [5] and in assay [6] was inactive. Moreover, the outcome in [7], in [8], in assay [9] and in assay [10] was inactive.

On to `IC(I)I`, for which the result in [1], in assay [2], in assay [3], in assay [4], in assay [5] and in assay [6] was inactive. Further, the result in assay [7], in [8], in [9] and in assay [10] was inactive.

With `c1ccc(CCc2ccccc2)cc1`, the AC50 in assay [1] is 12.8 µM (active); in [2], 20 µM (active); in [3] it was 28.5 µM (active); in assay [4] it was 20 µM (active); in assay [5], 30.9 µM (active); in [6] it was 31.9 µM (active). Besides, the results for the AC50 in assay [7], in assay [8] and in [9] were 20 µM (active), 36.4 µM (active) and 32.7 µM (active), respectively. The outcome in assay [10] was inactive.

For `CS(=O)(=O)c1ccc(C2=C(c3ccccc3)C(=O)OC2)cc1`, the outcome in [1], in assay [2], in assay [3], in [4], in assay [5] and in [6] was inactive. In addition, the result in assay [7], in assay [9] and in assay [10] was inactive. Moreover, the AC50 in assay [8] is 1.98 µM (active).

As to `CC(C)(N=C=O)c1cccc(C(C)(C)N=C=O)c1`, the outcome in assay [1], in assay [2], in [3], in [4], in assay [5] and in [6] was inactive. Further, the result in assay [7], in assay [8], in assay [9] and in assay [10] was inactive.

As to `Oc1c(Cl)cc(Cl)c(Cl)c1Cc1c(O)c(Cl)cc(Cl)c1Cl`, the AC50 in assay [1] is 2.81 µM (active); in [2] it was 5.44 µM (active); in assay [3] it was 0.74 µM (active); in [4], 2.99 µM (active); in assay [5], 6.43 µM (active); in [6] it was 22.8 µM (active). Besides, the AC50 was 15.3 µM (active) in assay [7], 14.1 µM (active) in [8], 9.2 µM (active) in [9] and 32.5 µM (active) in assay [10].

With `CCN(CC)C(=O)N(CC)CC`, the result in assay [1], in [2], in assay [3], in assay [4], in assay [5] and in assay [6] was inactive. Moreover, the outcome in assay [7], in [8], in [9] and in assay [10] was inactive.

In the case of `c1ccc2cc(Nc3ccc(Nc4ccc5ccccc5c4)cc3)ccc2c1`, the result in assay [1], in assay [2], in assay [3], in [4], in [5] and in assay [6] was inactive. Besides, the outcome in assay [7], in assay [8], in [9] and in assay [10] was inactive.

In the case of `COc1cc(Cl)c(OC)cc1N`, the outcome in [1], in assay [2], in assay [3], in assay [4], in [5] and in [6] was inactive. Besides, the result in assay [7], in assay [8], in assay [9] and in assay [10] was inactive.

Regarding `CC(C=O)Cc1ccc(C(C)(C)C)cc1` (stereo not given), the outcome in assay [1], in assay [2], in assay [7] and in assay [10] was inactive. The AC50 was 36.7 µM (active) in assay [3]; 31 µM (active) in assay [4]; 27.2 µM (active) in [5]; 31.4 µM (active) in [6]; 32.6 µM (active) in assay [8]; 35.8 µM (active) in assay [9].

For `O=C1OC[C@H](Cc2cccc(O)c2)[C@H]1Cc1cccc(O)c1`, the outcome in assay [1], in assay [2], in [3], in assay [4], in assay [5] and in assay [6] was inactive. Further, the outcome in assay [7], in assay [8], in assay [9] and in assay [10] was inactive.

On to `C=C(C)[C@H]1CC=C(C)C(=O)C1`, for which the result in [1], in [2], in assay [3], in [4], in [5] and in assay [6] was inactive. For the same compound, the outcome in assay [7], in [8], in [9] and in [10] was inactive.

As to `CN(c1nccc(=O)[nH]1)C1CCN(c2nc3ccccc3n2Cc2ccc(F)cc2)CC1`, the result in assay [1], in assay [2], in assay [3], in [4], in assay [5] and in [6] was inactive. Further, the outcome in assay [7], in assay [8], in assay [9] and in assay [10] was inactive.

With `C=C(C)C(=O)OCCOCCOCCOC(=O)C(=C)C`, the outcome in assay [1], in assay [2], in assay [3], in [5], in assay [6] and in assay [7] was inactive. Also, the result in assay [8], in [9] and in assay [10] was inactive. Moreover, the AC50 in assay [4] was 3.97 µM (active).

For `CC1(C)C2=CCCC(C)(C)[C@]23CC[C@H]1C3`, the AC50 is 7.31 µM (active) in assay [1] and 20 µM (active) in assay [2]. Further, the result in assay [3], in [4], in assay [5], in [6], in assay [7] and in [8] was inactive. Besides, the outcome in assay [9] and in assay [10] was inactive.

For the compound `CCCCCCCCCCCCCCCC(=O)OC/C=C(C)/C=C/C=C(C)/C=C/C1=C(C)CCCC1(C)C`, the AC50 in [1] was 0.0644 µM (active); in assay [3], 0.125 µM (active). Moreover, the result in assay [2], in assay [4], in assay [5], in assay [6], in assay [7] and in [8] was inactive. Besides, the outcome in assay [9] and in assay [10] was inactive.

In the case of `c1ccc(Oc2ccccc2)cc1`, the AC50 was 20 µM (active) in [1], 30.7 µM (active) in assay [2], 20 µM (active) in assay [3] and 20 µM (active) in assay [4]. For the same compound, the result in assay [5], in assay [6], in [7], in assay [8], in assay [9] and in assay [10] was inactive.

On to `CN(C)C(=S)SC(=S)N(C)C`, for which the result in assay [1], in [2], in [3], in assay [4], in assay [5] and in [6] was inactive. The outcome in [7], in assay [8], in assay [9] and in assay [10] was inactive.

As to `COc1ccc(OC)c(N=Nc2c(O)ccc3ccccc23)c1`, the AC50 in assay [1] was 3.97 µM (active); in assay [3] it was 4.27 µM (active); in assay [4], 7.69 µM (active); in assay [5] it was 3.84 µM (active); in [6], 20 µM (active); in [9] it was 6.45 µM (active). The AC50 in assay [10] was 8.02 µM (active). Further, the result in assay [2], in [7] and in assay [8] was inactive.

In the case of `CC(=O)C1(C)CC2=C(CCCC2(C)C)CC1C` (stereo not given), the result in assay [1] was inactive. For the same compound, the AC50 is 10.3 µM (active) in assay [2]; 10.9 µM (active) in [3]; 11.6 µM (active) in assay [4]; 6.43 µM (active) in assay [5]; 9.47 µM (active) in assay [6]; 10.1 µM (active) in [7]. Further, the half-maximal activity concentration (AC50) in assay [8] was 13.3 µM (active); in [9], 5.8 µM (active); in assay [10] it was 10.9 µM (active).

In the case of `CCCCOC(=O)CCCCCCCC(=O)OCCCC`, the result in assay [1], in assay [2], in assay [3], in assay [4], in [5] and in assay [6] was inactive. Also, the result in assay [7], in assay [8], in assay [9] and in [10] was inactive.
